PubChem BioAssay (NCI)
The panel holds about 79,000 compounds, 15% with a hit somewhere; the sample as a whole holds those more often. Calls of active or inactive are those of the source. Rule as the data show it: active = growth inhibition above about 70%; inactive = the rest.

Key:
[1] = NCI Yeast Anticancer Drug Screen. Data for the rad50 strain (AID 155);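 also: 0% = growth of vehicle-only cultures of the same strain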; settings: S. cerevisiae rad50 strain growth inhibition; at 50.0 µM; active compounds read high
Procedure, shortened: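 Compounds were tested on a yeast strain with an engineered DNA damage repair alteration; the reported value is growth inhibition normalised to vehicle treatment.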

[2] = NCI Yeast Anticancer Drug Screen. Data for the mec2-1 strain (AID 157); settings: S. cerevisiae mec2-1 strain, at 50.0 µM, active compounds read high
Procedure, shortened: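 Growth inhibition is read against vehicle-treated controls after compound exposure of the mec2-1 yeast strain, which is defective in DNA damage repair or cell cycle control.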

[3] = NCI Yeast Anticancer Drug Screen. Data for the sgs1 mgt1 strain (AID 161);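 also: 0% = growth of cultures given vehicle only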; settings: S. cerevisiae sgs1 mgt1 strain, at 50.0 µM, active compounds read high
Procedure, shortened: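 Percent growth inhibition was derived by comparing compound-exposed mutant yeast with vehicle-exposed cultures. The strain carries alterations in DNA damage repair.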

[4] = NCI Yeast Anticancer Drug Screen. Data for the cln2 rad14 strain (AID 165);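 also: 0% = growth equal to vehicle treated cultures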; settings: S. cerevisiae cln2 rad14 strain, at 50.0 µM, active compounds read high
Procedure, shortened: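 Growth inhibition, relative to vehicle-treated controls, is the read-out. The test organism is a yeast strain with defined genetic alterations, cln2 rad14.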

[5] = NCI Yeast Anticancer Drug Screen. Data for the bub3 strain (AID 167); settings: S. cerevisiae bub3 mutant strain, at 50.0 µM, active compounds read high
Procedure, shortened: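 Growth of a checkpoint-deficient yeast mutant is measured after compound exposure. Values represent inhibition relative to vehicle.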

[6] = NCI Yeast Anticancer Drug Screen. Data for the mlh1 rad18 strain (AID 175); settings: S. cerevisiae mlh1 rad18 strain growth inhibition; at 50.0 µM; active compounds read high
Procedure, shortened: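 Cells of a genetically altered yeast strain, deficient in DNA damage repair, were treated with compound. Their growth was then compared with that of vehicle-treated cultures to give inhibition.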

Measured: growth inhibition

CCC(C#N)NC(=O)NC(C#N)CC (configuration not stated)
inactive: [1] 0.75% | [2] 14.6% | [3] -9.7% | [4] -1.6% | [5] -16.9% | [6] -42.1%

CCCCCC(=O)N1CCCCC1CC (configuration not stated)
inactive: [1] -8.55% | [2] 7.15% | [3] -19.6% | [4] -10.1% | [5] -25.6% | [6] -28.1%

C=CCCCCCCCCC(=O)OCC(C)C
inactive: [1] 11.3% | [2] 22.4% | [3] 15.9% | [4] -27.2% | [5] -24.1% | [6] 17.4%

Cc1ncc(COP(=O)(O)O)c(C)c1O
inactive: [1] -15.7% | [2] -10.1% | [3] -33.5% | [4] -33.6% | [5] -31.3% | [6] -13.6%

COc1cc(C2SCC(=O)N2NC(=O)c2ccc(NC(C)=O)cc2)cc(OC)c1OC (configuration not stated)
inactive: [1] -11.8% | [2] -3.95% | [3] -5.2% | [4] 6.15% | [5] -12.4% | [6] -12.2%

COCCCN1C(=O)C2c3[nH]c4ccccc4c3C3CCC(C(C)(C)C)CC3C2C1=O (configuration not stated)
inactive: [1] 34.9% | [2] 8.55% | [3] 21.9% | [4] 45.4% | [5] 35.1% | [6] 49.5%

O=C1NC(N2CCOCC2)=N/C1=C\c1ccccc1O
active: [6] 81.2%
inactive: [1] -1.3% | [2] -26% | [3] -7.8% | [4] -8.65% | [5] 16.1%

NC(=O)Nc1ccc(S(=O)(=O)c2ccc(N)cc2)cc1
inactive: [1] 0.5% | [2] -5.2% | [3] 12.5% | [4] -5.35% | [5] 4% | [6] -15.7%

COC(=O)CCOc1ccc(C)cc1
inactive: [1] 28.2% | [2] 12.9% | [3] 6.6% | [4] 10.3% | [5] -5.85% | [6] -21.9%

CCCCOC(=O)/C=C\C(=O)NC(=O)NC(C)(C)C
inactive: [1] -7.55% | [2] 1.2% | [3] -4.3% | [4] -33.1% | [5] 5.05% | [6] 3.15%

CNCC(=O)NC(CO)C(=O)NC(CO)C(=O)NC1C(C(N)=O)OC(n2ccc(N)nc2=O)C(O)C1O (configuration not stated)
inactive: [1] 13.3% | [2] 10.3% | [3] 8.75% | [4] 38.5% | [5] 23.9% | [6] 24.3%

CCCCC(CC)OC(=O)c1cccc(C)c1 (configuration not stated)
inactive: [1] 9.15% | [2] 2.25% | [3] 17.8% | [4] -7.4% | [5] -0.05% | [6] 7.1%

O=C(CNC(=O)c1ccccc1)Nc1ccc([N+](=O)[O-])cc1
inactive: [1] 15.2% | [2] -0.65% | [3] -1.5% | [4] 26.8% | [5] 22.6% | [6] 5.7%

O=C(Nc1ccccc1)c1cccn1-c1ccccc1
inactive: [1] 2.7% | [2] -13.1% | [3] 12.1% | [4] 13.5% | [5] -19% | [6] -2.95%

CC(=[N-])CC(C)=O.O=C(CC(=Nc1ccccc1)c1ccccc1)c1ccccc1.[Cu+]
inactive: [1] -21.2% | [2] -7.5% | [3] 1.6% | [4] 29.3% | [5] -3.45% | [6] 16.2%

CC1(C)COC(c2ccccc2Cl)OC1
inactive: [1] 20.1% | [2] 9% | [3] -0.45% | [4] -24.6% | [5] 0.7% | [6] 18.6%

O=C(Nc1cccc(C(=O)Nc2ccc(S(=O)(=O)O)c3cc(S(=O)(=O)O)cc(S(=O)(=O)O)c23)c1)Nc1cccc(C(=O)Nc2cccc3c(S(=O)(=O)O)c(S(=O)(=O)O)cc(S(=O)(=O)O)c23)c1
inactive: [1] -0.25% | [2] 7.2% | [3] 0.65% | [4] 47.9% | [5] 12.9% | [6] 13.7%

O=C(Nc1ccccc1Cl)Oc1ccc(C(=O)c2ccccc2)cc1
inactive: [1] -0.3% | [2] -13.3% | [3] 30.2% | [4] 19.9% | [5] 16.9% | [6] 13.2%

COc1ccc(/C(C)=N/NC(=O)CC(=O)N(C(=O)c2ccccc2)c2ccc(C)cc2)cc1
inactive: [1] -8.45% | [2] -36% | [3] -6.5% | [4] 8.15% | [5] -27.2% | [6] -17.9%

O=C(O)CCc1nc2c(n1Cc1ccccc1)C(=O)c1ccccc1C2=O
inactive: [1] 28.4% | [2] 21.3% | [3] 43.3% | [4] 44.7% | [5] 41.1% | [6] 13%

Cc1cnoc1/N=C1\C=C(Nc2oncc2C)C(=O)c2ccccc21
inactive: [1] -14.7% | [2] -6.55% | [3] -31.9% | [4] 2.9% | [5] -17.3% | [6] -8.85%

O=C(c1ccccc1)c1cc(Cl)ccc1N1C(=O)C=CC1=O
active: [1] 99.2% | [2] 99.7% | [3] 99.7% | [4] 99.2% | [5] 99% | [6] 99.5%

CCCCCCCCCCCCCCCCOc1ccc(Sc2ccc([N+](=O)[O-])cc2)cc1
inactive: [1] 44.5% | [2] 4.2% | [3] 35.6% | [4] -3.9% | [5] 13.6% | [6] 31.6%

O=C(NCCNc1ccccc1)C12CC3CC(CC(C3)C1)C2
inactive: [1] -4.2% | [2] 1.35% | [3] -3.9% | [4] -2.4% | [5] 19.1% | [6] 9.5%

CCc1cc(CC)n2cnnc2n1
inactive: [1] 16.7% | [2] -3.75% | [3] -9% | [4] -29.6% | [5] 7.2% | [6] -8.5%

CC(=O)OCC(=O)O[C@@H]1[C@H]2[C@@H](OC(=O)c3ccccc3)[C@@H](C)C[C@]2(O)[C@H](OC(C)=O)[C@@]2(C)C(OC(C)=O)[C@]1(OC(C)=O)C[C@H]1C(=O)C(C)(C)C[C@@H]12 (some centres not stated)
inactive: [1] -39.6% | [2] -33% | [3] -36.5% | [4] -28.9% | [5] -41.5% | [6] -61%

Cc1nc2scc(C)c2c(=S)[nH]1
inactive: [1] -0.85% | [2] 1.5% | [3] 6.75% | [4] -38.9% | [5] -11.8% | [6] -2.45%

CC1(C)C2CC3OC3(C)C1C2 (configuration not stated)
inactive: [1] 21.3% | [2] -7% | [3] 12.4% | [4] -55.9% | [5] -19.9% | [6] -10.8%

COc1ccc(C(C)c2cc3c(cc2OCCO)OCO3)cc1 (configuration not stated)
inactive: [1] 8.35% | [2] 6.7% | [3] 44.3% | [4] 18.1% | [5] 41.8% | [6] 45.7%

O=c1cc(CO)oc2c3c(cc(O)c12)OCC(COC1OC(CO)C(O)C(O)C1O)=CC3 (configuration not stated)
inactive: [1] -1.25% | [2] -8.75% | [3] -1.75% | [4] -13.9% | [5] -0.55% | [6] -0.9%

Clc1ccc(C2ON=C(c3ccccc3)N2C23CC4CC(CC(C4)C2)C3)c(Cl)c1 (configuration not stated)
inactive: [1] -18.9% | [2] -26.4% | [3] -12.4% | [4] -48.6% | [5] -21.4% | [6] -21.5%

CCN(CC)CCCC#N
inactive: [1] -5.25% | [2] 4.7% | [3] -8.8% | [4] -13% | [5] -2.6% | [6] -2.85%

COc1cc2c(cc1N)-c1ccc(N)cc1C2O (configuration not stated)
inactive: [1] 7.55% | [2] 3.65% | [3] -9.05% | [4] 17.3% | [5] 17.1% | [6] 1.05%

Nc1nc(SCC(=O)O)nc2nc[nH]c12
inactive: [1] -0.15% | [2] 3.15% | [3] -13.3% | [4] -32% | [5] -7.5% | [6] 4.95%

O=C1C(c2ccccc2)C(c2ccccc2)C(c2ccccc2)C1c1ccccc1 (configuration not stated)
inactive: [1] 52% | [2] 1.05% | [3] 15.9% | [4] 5.65% | [5] -4.3% | [6] 5.65%

CCOC(=O)CN1C(=O)CCC1=O
inactive: [1] -6.6% | [2] 2.55% | [3] -1.2% | [4] -3.5% | [5] 1.45% | [6] -5.95%

COc1cc2c(c([N+](=O)[O-])c1)NC(=O)CS2
inactive: [1] -81.2% | [2] -60.5% | [3] -17.2% | [4] -4.5% | [5] 0.95% | [6] -28.1%
